Shown are actives, neighbours in structure and some others; about 2.3% of the full set was active somewhere.
M1 PAM: human CHRM1 positive allosteric modulation | activation, % at 3 µM | CHO-K1 hM1, Fluo-8 calcium fluorescence, ACh EC20; 0% = ACh EC20, 100% = maximal ACh | actives 0.088% (n = 360,000); in the data active = activation above about 19%, passing the limit was not always enough
Target sequence (P11229 whole entry, looked up): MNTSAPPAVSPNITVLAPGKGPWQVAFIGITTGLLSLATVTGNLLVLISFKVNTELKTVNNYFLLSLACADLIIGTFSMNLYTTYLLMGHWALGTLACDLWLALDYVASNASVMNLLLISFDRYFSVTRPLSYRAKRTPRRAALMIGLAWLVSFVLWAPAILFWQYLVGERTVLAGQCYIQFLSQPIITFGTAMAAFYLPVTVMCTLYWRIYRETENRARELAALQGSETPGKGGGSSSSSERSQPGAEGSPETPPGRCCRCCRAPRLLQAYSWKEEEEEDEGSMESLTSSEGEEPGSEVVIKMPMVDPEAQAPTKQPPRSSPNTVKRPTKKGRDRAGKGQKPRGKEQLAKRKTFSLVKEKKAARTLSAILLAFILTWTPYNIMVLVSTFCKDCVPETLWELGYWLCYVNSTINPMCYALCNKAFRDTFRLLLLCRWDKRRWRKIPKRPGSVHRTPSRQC
CHRM1 antagonist: human CHRM1 antagonism. P11229. actives 1.3% (n = 360,000). inhibition, % at 3 µM. CHO-K1 hM1, Fluo-8 calcium fluorescence, ACh EC80 antagonist. AID 588852;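 active = percent inhibition above its own plate's cutoff, namely the mean of that plate's compound wells plus 3 SD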;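 note: peak over basal fluorescence ratio during 140 s after agonist addition; 0% = ACh EC80 plus DMSO and 100% = DMSO alone without agonist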
M1 PAM parental: nonselective activator or artifact in parental CHO-K1 calcium assay. activation, % at 3 µM. AID 602247. actives 0.02% (n = 360,000). ATP EC20, Fluo-8 calcium fluorescence; 0% at ATP EC20, 100% at ATP max;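 active = activation above the run cutoff, the mean activation of all test compounds plus 3 SD, cut at about 40% in these data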;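 note: peak over basal fluorescence ratio in a 140 s read after ATP addition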
CHO-K1 Ca antag: counter-screen for M1 antagonists: effect in parental CHO-K1 cells. actives 0.6% (n = 360,000). AID 602250. inhibition, % at 3 µM. ATP-induced calcium, Fluo-8 fluorescence;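 active = inhibition above a per-plate cutoff, the plate's mean sample inhibition plus 3 SD, cut at about 24% in these data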;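 note: 0% = DMSO plus EC80 ATP and 100% = DMSO alone without ATP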
M1 ag: human M1 muscarinic receptor agonism. P11229. CHO-K1 hM1, Fluo-8 calcium fluorescence, agonist mode; 0% DMSO, 100% acetylcholine EC100. activation, % at 3 µM. actives 0.33% (n = 360,000);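 active = activation above the run's mean compound activation plus 3 SD, cut at about 16% in these data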;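 note: peak over basal fluorescence ratio within a 140 s kinetic read after compound addition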
M1 ag parental: counter-screen for M1 agonists: effect in parental CHO-K1 cells | Fluo-8 calcium fluorescence; scaled to maximal ATP response, vehicle zero | activation, % at 3 µM | actives 0.48% (n = 360,000); in the data active = activation above about 15%;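 note: untransfected CHO-K1 host cells lacking M1 receptor as counterscreen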
* hit, by the source's call; . = not tested or not shown.

SMILES	M1 PAM	CHRM1 antagonist	M1 PAM parental	CHO-K1 Ca antag	M1 ag	M1 ag parental
Cc1ccc(OCC(=O)Nc2ccncc2)c(C)c1	-4	18	-24	29*	3	9
O=C(CC[C@H]1O[C@@H](n2cnc3c(NC(=O)c4ccccc4)ncnc32)[C@H](O)[C@@H]1O)NCc1ccco1	-1	-11	5	2	3	2
COc1ccc(NC2=NCC(Cc3ccc(Br)cc3)S2)cc1 (stereo not drawn)	-26	79*	23	-4	-10	9
CCN(CC)c1ccc(C(=O)O)cc1	-5	10	-13	25*	-6	0
O=C(COc1ccc2c(-c3ccccc3)cc(=O)oc2c1)N1C[C@H]2C[C@@H](C1)c1cccc(=O)n1C2	2	-9	2	-8	-12	0
O=c1c(O)c(-c2cccs2)oc2ccccc12	-7	21	-7	19	16*	10
Cc1ccc(NC(=O)COc2ccccc2C(N)=O)cc1S(=O)(=O)N1CCCCCC1	-15	33*	-22	27*	0	15
COc1ccc(S(=O)(=O)N2CCC[C@H]2C(=O)N2CCC[C@H]2C(=O)N[C@@H](C)c2ccccc2)cc1C	.	.	7	-10	.	-1
COc1ccc(Cc2nc3ccccc3[nH]2)cc1OC	2	5	-3	47*	-6	0
Cc1ccc(NC(=O)C(OC(=O)c2ccc(O)cc2)c2ccccc2)cc1Cl (stereo not drawn)	11	-5	27	-12	-6	0
O=C(Nc1ccc2c(c1)OCO2)c1ccccc1	0	-1	6	-14	-5	0
Cc1cn([C@H]2C[C@H](O)[C@@H](CNCc3ccc(-c4cc(Cl)ccc4C(F)(F)F)o3)O2)c(=O)[nH]c1=O	-4	11	-8	4	-6	0
COCCNc1nc(Nc2ccc(Cl)cc2F)c2sccc2n1	-8	-5	19	-12	-4	5
COc1ccc2noc3c2c1C(=O)c1ccccc1-3	-26	22	-28	26*	72*	22*
CCOc1ccc(N(CC(=O)Nc2c(C)cc(C)cc2C)C2=NC3CS(=O)(=O)CC3S2)cc1 (stereo not drawn)	-7	14	0	11	-6	-1
C=CCN1C(=O)c2cccc3c(N4CCCCC4)ccc(c23)C1=O	-5	6	2	11	7	11
O=c1n(Cc2ccccc2)c(O)c2n1Cc1ccccc1N=C2c1ccccc1	3	-18	14	0	-2	8
CC(=O)Nc1ccc(-c2ccnc3c2CC(C)(C(=O)Nc2ccc(Cl)cc2)O3)cc1 (stereo not drawn)	0	-2	18	-10	1	1
CCOC(=O)c1c(NC(=O)C2CCCO2)sc(C)c1C (stereo not drawn)	-19	47*	3	-6	-5	-1
CN1/C(=C\C(=O)COC(=O)c2ccccc2O)C(C)(C)c2ccccc21	-7	8	5	5	-2	17*
Cc1cc(C)nc(NC(=NCCc2c[nH]c3ccccc23)NC(=O)Nc2ccc(Cl)c(Cl)c2)n1	7	-6	17	0	-6	0
O=C(CC[C@H]1O[C@@H](n2cnc3c(NC(=O)c4ccccc4)ncnc32)[C@H](O)[C@@H]1O)NCCc1cc2ccccc2[nH]1	3	12	-7	27*	6	0
CSc1nc(N)nc(SCC(=O)Nc2ccc(Cl)cc2)c1C#N	-1	6	2	0	2	7
N#C/C(=N\Nc1cccc(C(F)(F)F)c1)C(=O)c1csc(-c2cccnc2)n1	3	8	-1	24*	12	10
Cc1noc(C)c1C(=O)OCC(=O)Nc1ccccc1C(=O)NC(C)c1ccccc1 (stereo not drawn)	3	-1	49*	-17	-1	3
SMILES	M1 PAM	CHRM1 antagonist	M1 PAM parental	CHO-K1 Ca antag	M1 ag	M1 ag parental
CCOc1ccc(Br)cc1/C(C)=N\NC1=NCCN1	-17	63*	0	15	11	3
COc1ccc(C2C=C(c3ccc(Br)cc3)Nc3nc(N4C(=O)CCC4=O)nn32)cc1 (stereo not drawn)	-1	9	-7	33*	-1	0
COc1ccc2ccccc2c1-c1sc(Nc2ccccc2)n[n+]1-c1ccc(F)cc1	-20	28	-3	-9	7	16*
COc1ccccc1NC(=O)c1cc2cc(Br)ccc2cc1O	-16	32	-9	29*	-3	15*
Cc1nc2sc(C(c3ccccc3)N3CCN(CCO)CC3)c(O)n2n1 (stereo not drawn)	-8	16	-5	31*	-4	0
CCOC(=O)c1c(C)[nH]c(C(=O)OCC(=O)NCc2ccco2)c1C	3	-6	17	-4	-3	1
FC(F)(F)Oc1ccccc1C(c1nnnn1-c1ccc2c(c1)OCCO2)N1CCN(C/C=C/c2ccccc2)CC1 (stereo not drawn)	-18	-7	8	-9	-5	0
COc1ccc(CCNC(=O)c2ccc(CSc3ccc(Cl)cc3)o2)cc1OC	.	.	-6	10	.	15
COC(=O)c1oc2ccccc2c1NC(=O)c1ccccc1O	0	-1	11	1	-4	3
O=C(NC(=S)NNC(=O)c1cccs1)c1ccc(Br)o1	-4	-16	0	-6	33*	14
COc1ccc(C(CNC(=O)c2cc(S(=O)(=O)NCc3ccccc3)ccc2C)N2CCOCC2)cc1 (stereo not drawn)	20	-12	-21	28*	3	-1
Cc1ccc(OCC(=O)c2cc(C)n(Cc3cccs3)c2C)c([N+](=O)[O-])n1	-11	20	-11	28*	-2	7
O=C(NC1CCCC1)C1CCN(C(=O)NCc2ccccc2)CC1	11	-6	16	-10	-3	1
C=CCn1c(=O)/c(=C/c2ccc(Cl)cc2)s/c1=C(\C#N)c1nnc2n1CCCCC2	-6	-4	4	-10	-5	0
CCOC(=O)N1CCN(c2nc(-c3ccco3)cc(C(F)(F)F)n2)CC1	4	-1	-7	9	-3	0
CN(C(=O)CN1C(=O)/C(=C/c2ccccc2Cl)SC1=S)C1CCS(=O)(=O)C1 (stereo not drawn)	2	4	10	-10	1	0
CCC(NC(=O)c1cc(COc2cc(C)c(Cl)c(C)c2)on1)c1ccncc1 (stereo not drawn)	5	12	2	3	13	17*
COc1ccc(S(=O)(=O)N(C)C[C@@H]2OCCCC[C@@H](C)Oc3ccc(NS(=O)(=O)c4cccs4)cc3C(=O)N([C@H](C)CO)C[C@@H]2C)cc1	1	-14	9	-10	-6	1
Cc1ccc(OC(=O)c2ccc(Br)o2)cc1	-1	4	12	-10	30*	27*
COc1ccc(Cc2c(-c3ccc(Cl)cc3)nc3cc(C)c(Br)c(C)n23)c(C)c1	.	.	16	-15	.	0
CCOC(=O)CCNCc1ccc(F)cc1	-10	40*	9	-12	-2	1
